Results on six molecules are retold here after PubChem BioAssay (Tox21).

Assay [1] in a line: A CellTox Green Cytotoxicity Assay to monitor cytotoxicity in HEK293 cells - 8 hour (AID 1224884). Further: nearly all actives have a fitted effect of over 35% in size. Summed up: (§1)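 Seeding of HEK293 cells together with cytotoxicity dye preceded a 5 h incubation at 37 C/5% CO2. Test compounds in DMSO were then added and fluorescence monitored across 40 h.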
Assay [2] is described as follows: qHTS RealTime-Glo MT Cell Viability Assay in HepG2 cells - 16 hour (AID 1224885). Further: nearly all actives have a fitted effect of over 50% in size. The method, boiled down: (§2)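 Cells + NanoLuc/prosubstrate dispensed (600 cells/well) → 5 h at 37 C/5% CO2 → compounds in DMSO transferred → 40 h incubation at 37 C, luminescence read at 0, 8, 16, 24, 32, 40 h.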
Assay [3] is described as follows: qHTS RealTime-Glo MT Cell Viability Assay in HEK293 cells - 8 hour (AID 1224887). Further: nearly all actives have a fitted effect of over 50% in size. Further: potency means the concentration at half of the fitted maximal effect. On activity change, negative = cytotoxicity: top concentration of the series differs between compounds. The method, boiled down:
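Tox21 screen in HEK293 using RealTime-Glo MT chemistry, with cells and reagent co-dispensed. Luminescence proportional to viable cell number was captured at intervals during 40 h compound exposure at 37 C.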

A short description of assay [4]: A CellTox Green Cytotoxicity Assay to monitor cytotoxicity in HEK293 cells - 16 hour (AID 1224888). Further: nearly all actives have a fitted effect of over 35% in size. Summed up: as §1
A short description of assay [5]: qHTS RealTime-Glo MT Cell Viability Assay in HepG2 cells - 0 hour (AID 1224889). Further: nearly all actives have a fitted effect of over 50% in size. Summed up:
as §2

Assay [6] is described as follows: A CellTox Green Cytotoxicity Assay to monitor cytotoxicity in HepG2 cells - 8 hour (AID 1224890). Further: nearly all actives have a fitted effect of over 45% in size. Summed up:
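Nonlytic assay: viable cells exclude the dye, so fluorescence scales with cell death. HepG2 at 600 cells/well, compounds added after 5 h, signal read across 40 h.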

The nature of assay [7]: qHTS assay to identify small molecule antagonists of the estrogen receptor alpha (ER-alpha) signaling pathway using the BG1 cell line in the presence of 0.1 nM 17-beta-estradiol - cell viability counter screen (AID 1259241). Further: nearly all actives have a fitted effect of over 40% in size. Summed up: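 VM7Luc4E2 cells (endogenous full-length ER-alpha, 4xERE-luciferase), cultured 5 days in charcoal-stripped serum, exposed to compounds with 0.1 nM 17beta-estradiol (final) for 22 hr at 37C. Viability read in same wells as live-cell protease fluorescence after 30 min.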

The nature of assay [8]: qHTS assay to identify small molecule antagonists of the androgen receptor (AR) signaling pathway using the MDA cell line in the presence of 0.5 nM R1881 - cell viability counter screen (AID 1259242). Further: nearly all actives have a fitted effect of over 45% in size. Summed up: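 R1881 at 0.5 nM final stimulated MDA-kb2 cells during 16 hr compound treatment at 37C. Cytotoxicity read: CellTiter-Fluor fluorescence after 30 min.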
The target in assay [9] is Estrogen receptor (Homo sapiens) (UniProt P03372). Nature of the assay: qHTS assay to identify small molecule antagonists of the estrogen receptor alpha (ER-alpha) signaling pathway using the BG1 cell line in the presence of 0.1 nM 17-beta-estradiol (AID 1259244). Further: nearly all actives have a fitted effect of over 50% in size. The method, boiled down: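 VM7Luc4E2; 4xERE-luciferase; 0.1 nM E2 final; 22 h co-incubation, 37C; ONE-Glo luminescence after 30 min at room temperature.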
Chain of Estrogen receptor (Homo sapiens) (P03372 whole entry, looked up): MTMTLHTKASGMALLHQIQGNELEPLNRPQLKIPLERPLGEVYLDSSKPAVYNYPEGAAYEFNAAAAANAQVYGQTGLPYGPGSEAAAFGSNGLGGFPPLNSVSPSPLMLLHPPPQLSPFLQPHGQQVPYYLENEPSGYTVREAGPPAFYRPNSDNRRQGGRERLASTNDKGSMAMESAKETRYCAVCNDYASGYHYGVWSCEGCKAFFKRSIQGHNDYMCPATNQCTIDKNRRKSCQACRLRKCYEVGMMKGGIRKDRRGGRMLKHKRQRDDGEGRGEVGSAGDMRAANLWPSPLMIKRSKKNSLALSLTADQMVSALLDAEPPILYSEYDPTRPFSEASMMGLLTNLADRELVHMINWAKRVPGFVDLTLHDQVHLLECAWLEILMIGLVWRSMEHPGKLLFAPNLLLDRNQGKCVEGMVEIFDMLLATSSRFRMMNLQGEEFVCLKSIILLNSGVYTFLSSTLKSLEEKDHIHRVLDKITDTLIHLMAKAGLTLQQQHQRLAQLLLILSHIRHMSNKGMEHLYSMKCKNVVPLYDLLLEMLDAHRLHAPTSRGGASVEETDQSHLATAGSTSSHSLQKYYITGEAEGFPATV

Assay [10] can be described thus: qHTS assay to identify small molecule HDAC inhibitors (AID 1259364). Further: potency means the concentration at half of the fitted maximal effect.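 Further: wild-type HCT-116 cells with endogenous class I/II HDAC activity; nearly all actives have a fitted effect of over 45% in size.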 On activity change, negative = inhibition: top concentration of the series differs between compounds. The method, boiled down: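 Relative class I and II HDAC activity is taken from the luminogenic signal in HCT-116 cells, with compound exposure 2 hr and reagent development 30 min at room temperature.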
The nature of assay [11]: qHTS assay to identify small molecule HDAC inhibitors - cell viability counter screen (AID 1259365). The method, boiled down:
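Wild-type HCT-116 cells, 1,500/well, cultured overnight, then compound-treated 2 h at 37 C. Viability measured as ATP luminescence with CellTiter-Glo after 30 min at room temperature.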

Assay [12] can be described thus: qHTS assay to identify small molecule agonists of the sonic hedgehog signaling (Shh) pathway - cell viability counter screen (AID 1259366). Further: nearly all actives have a fitted effect of over 50% in size. The method, boiled down:
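NIH/3T3-derived Gli1-Luc reporter cells, 2,000 per well, received compound after 4 h and were treated about 23 h at 37C. Viability measured in the same wells by CellTiter-Fluor fluorescence after 1 h.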

A short description of assay [13]: qHTS assay to identify small molecule antagonists of the sonic hedgehog signaling (Shh) pathway - cell viability counter screen (AID 1259367). Further: nearly all actives have a fitted effect of over 55% in size. The method, boiled down: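 NIH/3T3-derived Gli1-Luc reporter cells (2,000 per well) rested 4 hr at 37 C, then received DMSO compounds plus conditioned medium. After 23 hr of treatment, CellTiter-Fluor was added for 1 hr at 37C and fluorescence read.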

Assay [14] is described as follows: qHTS assay to identify small molecule agonists of the sonic hedgehog signaling (Shh) pathway (AID 1259368; calls by dose curve;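 further: NIH/3T3-derived 3T3Gli1-Luc cells carrying a stable Gli1-driven firefly luciferase reporter; series mostly up to about 92 µM; nearly all actives have a fitted effect of over 15% in size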). The method, boiled down:
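Mouse fibroblast (NIH/3T3) reporter cells with stably integrated Gli1-Luc were treated 24 hr with compound; firefly luciferase luminescence served as the read-out.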

In assay [15] the target is Estrogen receptor beta (Homo sapiens) (UniProt Q92731). Nature of the assay: qHTS assay to identify small molecule agonists of the estrogen receptor beta (ER-beta) signaling pathway (AID 1259377; active means well fitted activation curve with a large enough effect in the signal ratio in the repeat runs, not every such curve was filed as active; the % refers to the signal ratio). The method, boiled down: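 ER-beta-UAS-bla HEK293T cells in medium with 2% charcoal-stripped FBS were exposed to compounds for 16 h at 37C. Beta-lactamase reporter activity was read as fluorescence after 2 h with LiveBLAzer B/G FRET substrate at room temperature.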
Chain of Estrogen receptor beta (Homo sapiens) (Q92731 whole entry, looked up): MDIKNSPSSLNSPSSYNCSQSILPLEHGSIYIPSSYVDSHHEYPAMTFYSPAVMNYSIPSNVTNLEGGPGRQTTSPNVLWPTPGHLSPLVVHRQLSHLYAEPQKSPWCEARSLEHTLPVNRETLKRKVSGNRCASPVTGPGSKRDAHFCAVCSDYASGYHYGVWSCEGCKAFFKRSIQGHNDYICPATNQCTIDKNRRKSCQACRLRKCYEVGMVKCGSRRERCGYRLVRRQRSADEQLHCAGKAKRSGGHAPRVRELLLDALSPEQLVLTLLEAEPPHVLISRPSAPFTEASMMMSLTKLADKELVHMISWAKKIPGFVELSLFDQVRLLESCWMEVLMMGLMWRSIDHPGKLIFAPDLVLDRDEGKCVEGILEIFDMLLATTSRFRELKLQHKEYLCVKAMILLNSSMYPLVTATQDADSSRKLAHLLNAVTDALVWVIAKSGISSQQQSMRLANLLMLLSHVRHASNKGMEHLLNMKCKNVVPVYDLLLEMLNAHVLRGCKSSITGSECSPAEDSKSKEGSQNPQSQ

Assay [16] shares this target. Nature of the assay: qHTS assay to identify small molecule antagonists of the estrogen receptor beta (ER-beta) signaling pathway (AID 1259378; active means well fitted inhibition curve with a large enough effect in the signal ratio in the repeat runs, not every such curve was filed as active; the % refers to the signal ratio; further: potency means the concentration at half of the fitted maximal effect). Summed up: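 ER-beta-UAS-bla HEK293T (GripTite) cells in 2% charcoal-stripped FBS medium were preincubated 6 hr at 37C, dosed with compound, then stimulated with 1 nM E2 (final) for 16 hr; beta-lactamase reporter read by B/G FRET fluorescence after 2 hr substrate loading.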

In assay [17] the target is Androgen receptor (Homo sapiens) (UniProt P10275). Nature of the assay: qHTS assay to identify small molecule antagonists of the androgen receptor (AR) signaling pathway using the MDA cell line in the presence of 0.5 nM R1881 (AID 1259243). Further: nearly all actives have a fitted effect of over 50% in size. Summed up:
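We exposed MDA-kb2 cells to compounds under 0.5 nM R1881 stimulation for 16 hr at 37C and quantified MMTV-driven luciferase by luminescence.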

Assay [18] is described as follows: qHTS assay to identify small molecule antagonists of the sonic hedgehog signaling (Shh) pathway (AID 1259369; calls by dose curve; further: nearly all actives have a fitted effect of over 45% in size). Summed up:
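Conditioned medium drives Shh signalling in 3T3Gli1-Luc cells; compounds in DMSO co-applied, 24hr at 37 C, then luciferase luminescence.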

Assay [19] in a line: qHTS RealTime-Glo MT Cell Viability Assay in HEK293 cells - 24 hour (AID 1224886). The method, boiled down:
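Tox21 10K qHTS, HEK293, 600 cells/well, RealTime-Glo reagent co-dispensed with cells; 5 h preincubation, compound by pintool, 37 C, luminescence at 0–40 h.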

Unmarked numbers belong to inactive results. Records with an inconclusive call do not appear. Activity calls are given as the source filed them. Unless noted, the call rests on the fitted dose curve; in most records, active means well fitted curve in the direction sought with a large enough effect in the repeat runs; inconclusive means weak or mixed curves; inactive means no such curve, though single readings can be large; an effect the other way counts as inactive or inconclusive.
On the % scale 0 is the no-effect control and ±100 the full control effect.

Chain of Androgen receptor (Homo sapiens) (P10275 whole entry, looked up): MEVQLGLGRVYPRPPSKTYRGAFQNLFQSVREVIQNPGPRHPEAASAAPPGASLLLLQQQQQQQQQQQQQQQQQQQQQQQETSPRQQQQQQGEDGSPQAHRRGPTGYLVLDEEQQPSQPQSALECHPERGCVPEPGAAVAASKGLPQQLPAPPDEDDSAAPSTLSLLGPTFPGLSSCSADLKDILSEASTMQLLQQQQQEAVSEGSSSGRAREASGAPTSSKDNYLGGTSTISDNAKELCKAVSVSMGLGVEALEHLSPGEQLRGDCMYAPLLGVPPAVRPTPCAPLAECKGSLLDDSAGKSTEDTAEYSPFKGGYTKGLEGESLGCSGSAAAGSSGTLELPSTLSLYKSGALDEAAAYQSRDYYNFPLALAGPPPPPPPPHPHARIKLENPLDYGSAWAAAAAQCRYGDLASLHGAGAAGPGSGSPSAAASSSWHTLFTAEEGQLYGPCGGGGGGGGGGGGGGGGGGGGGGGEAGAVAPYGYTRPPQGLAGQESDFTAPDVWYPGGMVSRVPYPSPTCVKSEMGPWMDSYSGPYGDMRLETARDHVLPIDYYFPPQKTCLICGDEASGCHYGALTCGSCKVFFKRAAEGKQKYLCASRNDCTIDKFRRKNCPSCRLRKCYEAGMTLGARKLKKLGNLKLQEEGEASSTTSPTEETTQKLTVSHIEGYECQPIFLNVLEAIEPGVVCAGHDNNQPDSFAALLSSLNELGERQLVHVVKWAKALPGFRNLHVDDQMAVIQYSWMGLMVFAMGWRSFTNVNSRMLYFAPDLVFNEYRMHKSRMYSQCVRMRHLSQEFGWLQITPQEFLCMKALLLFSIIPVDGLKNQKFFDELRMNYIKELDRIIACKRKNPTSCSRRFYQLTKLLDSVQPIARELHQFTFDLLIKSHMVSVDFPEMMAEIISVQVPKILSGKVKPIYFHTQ

As to `c1ccc(-c2nc3ccccc3[nH]2)cc1`, the Potency entry in assay [1], in assay [2], in assay [4], in [5], in [6] and in assay [7] was “inactive” each time. Further, the Potency entry in [8], in assay [9], in [11], in assay [12], in [13] and in assay [14] was “inactive” throughout. In addition, in assay [16], the Potency result was “inactive”. Also, the Potency in assay [3] was 21.9 µM (active); in assay [10], 2.43 µM (active). Also, in [15], the molecule was classed as inactive.

As to `Cc1ccc(C2OC[C@@H]3OC(c4ccc(C)cc4)O[C@H]([C@H](O)CO)[C@@H]3O2)cc1` (some centres not stated), the Potency result in [1], in [2], in assay [5], in assay [6], in assay [7] and in assay [8] was “inactive” each time. Also, the Potency result in [17], in assay [9], in assay [10], in assay [11], in assay [12] and in assay [13] was “inactive” each time. For the same molecule, the Potency entry in assay [14] and in [18] was “inactive” each time.

On to `CCN(CC)c1ccc(C=O)cc1`, for which the Potency entry in assay [1], in assay [2], in assay [4], in assay [5], in [6] and in assay [7] was “inactive” each time. The Potency result in assay [8], in assay [9], in [10], in [12], in assay [13] and in assay [14] was “inactive” throughout. The Potency result in assay [18] and in assay [16] was “inactive” in each case. For the same molecule, the outcome in assay [15] was inactive.

As to `C1CCSC1`, the Potency result in [1], in [2], in assay [4], in assay [5], in assay [6] and in assay [7] was “inactive” in each case. Also, the Potency entry in assay [8], in assay [9], in assay [10], in [11], in [12] and in assay [13] was “inactive” in each case. For the same molecule, the Potency entry in assay [14] and in assay [18] was “inactive” throughout.

With `O=C(O)CN(CCCN(CC(=O)O)CC(=O)O)CC(=O)O`, the cytotoxicity increase is -4.96% [at 15.8 µM] in [1] and -1.45% [at 15.8 µM] in [6]. The activity change, negative = cytotoxicity was -9.03% [at 15.8 µM] in assay [19]; -4.97% [at 15.8 µM] in [3]; -28.3% [at 15.8 µM] in assay [5]; 0.536% [at 19 µM] in assay [7]; -1.94% [at 19 µM] in assay [11]. Moreover, the activity change in assay [4] is 0.612% [at 15.8 µM, stronger effect = higher value]; in assay [14] it was -1.26% [at 18.9 µM, stronger effect = higher value]. Further, the values for the viability change, negative = cytotoxic in assay [8], in assay [12] and in assay [13] were 0.128% [at 19 µM], -10.7% [at 19 µM] and -4.5% [at 19 µM], respectively. For the same molecule, the activity, negative = inhibition in assay [17] is 1.14% [at 19 µM]. The activity change, negative = inhibition in [9] was -0.399% [at 19 µM]; in assay [10], 1.25% [at 19 µM]. In addition, the activation in assay [15] is -3.28% [at 19 µM]. Also, the Potency in [16] was 2.31 µM (active).

Turning to `CCc1cccc(C)c1N(C(=O)CS(=O)(=O)O)C(C)COC` (configuration not stated), the Potency result in assay [1], in [19], in assay [3], in assay [4], in assay [5] and in [6] was “inactive” each time. Besides, the Potency entry in [7], in assay [8], in assay [17], in [9], in [10] and in [13] was “inactive” each time. The Potency result in assay [14], in assay [18] and in assay [16] was “inactive” throughout. Moreover, the molecule was called inactive in [15].
